# Assay results reported in PubChem BioAssay (Tox21).
# Values without a mark were called inactive. Results filed as inconclusive are left out. Active and inactive are the calls of the source. Unless noted, calls follow the shape of the dose curve; as a rule, active = well fitted curve in the direction sought with a large enough effect in the repeat runs; inconclusive = weak or mixed curves; inactive = no such curve, though single readings can be large; an effect the other way counts as inactive or inconclusive.
# What was measured:
# [1] = qHTS assay to identify small molecule agonists of the hypoxia (HIF-1) signaling pathway - cell viability counter screen (AID 1224844; calls by dose curve; also: nearly all actives have a fitted effect of over 50% in size; also: potency is read from the fitted curve at half-maximal effect)
# In short: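 CellTiter-Glo luminescence read-out, 30 min RT, taken in the same wells as the beta-lactamase HRE reporter assay; HRE-bla ME-180 cells, 0.5% dialyzed FBS, 17 hr compound treatment at 37C, 5% CO2.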
# [2] = qHTS assay to identify small molecule agonists of H2AX - cell viability counter screen (AID 1224847; calls by dose curve; also: nearly all actives have a fitted effect of over 30% in size; also: potency is read from the fitted curve at half-maximal effect)
# In short: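 Counter-screen for viability: CellTiter-Glo ATP luminescence read after 3 h compound treatment (15-point titration, 0.76% DMSO final) of CHO-K1 cells at 37C, with 30 min room-temperature reagent incubation.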
# [3] = qHTS assay to identify small molecule antagonists of the estrogen related receptor (ERR) signaling pathway from Tox21 library (AID 1224848); also: potency is read from the fitted curve at half-maximal effect; nearly all actives have a fitted effect of over 50% in size
# In short: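 Quantitative high-throughput format: ERR reporter cells (2,000/well) pre-incubated 6 h, treated 18 h at 37 C with compounds in DMSO alongside positive and negative controls, then read by ONE-Glo luminescence.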
# [4] = qHTS RealTime-Glo MT Cell Viability Assay in HepG2 cells - 24 hour (AID 1224867); also: nearly all actives have a fitted effect of over 50% in size; also: potency is read from the fitted curve at half-maximal effect
# In short: (§1)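 HepG2 cells were seeded at 600 cells/well together with NanoLuc luciferase and a cell-permeant prosubstrate, preincubated 5 h at 37 C/5% CO2, then pin-dosed with compounds in DMSO. Nonlytic luminescence from viable cells was read at each time point.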
# [5] = qHTS RealTime-Glo MT Cell Viability Assay in HEK293 cells - 32 hour (AID 1224868); also: nearly all actives have a fitted effect of over 50% in size; also: potency is read from the fitted curve at half-maximal effect
# In short: (§2)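 HEK293 cells were seeded at 600 cells/well together with NanoLuc luciferase and cell-permeant prosubstrate, preincubated 5 h at 37 C/5% CO2, then given compound in DMSO by pintool. Luminescence from viable-cell prosubstrate reduction was read repeatedly over 40 h.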
# [6] = A CellTox Green Cytotoxicity Assay to monitor cytotoxicity in HEK293 cells - 0 hour (AID 1224869)
# In short: (§3)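 Read-out: fluorescence of a cell-impermeant cyanine dye staining DNA of dead cells, proportional to cytotoxicity. HEK293, 600 cells/well with reagent, compound (23 nL DMSO) added after 5 h; reads at 0, 8, 16, 24, 32, 40 h.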
# [7] = A CellTox Green Cytotoxicity Assay to monitor cytotoxicity in HEK293 cells - 40 hour (AID 1224871); also: nearly all actives have a fitted effect of over 45% in size; also: potency is read from the fitted curve at half-maximal effect
# In short: as §3
# [8] = qHTS RealTime-Glo MT Cell Viability Assay in HEK293 cells - 16 hour (AID 1224872); also: nearly all actives have a fitted effect of over 50% in size; also: potency is read from the fitted curve at half-maximal effect
# In short: as §2
# [9] = qHTS RealTime-Glo MT Cell Viability Assay in HEK293 cells - 40 hour (AID 1224874); settings: RealTime-Glo luminescence; max response: stronger effect = lower value; also: nearly all actives have a fitted effect of over 50% in size; also: potency is read from the fitted curve at half-maximal effect; as to max response: % is scaled to controls: 0 for no effect and ±100 for the full control effect
# In short: (§4)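 Luminescence readout at each listed time point; HEK293, 600 cells/well, RealTime-Glo MT reagent added with cells; compounds pinned (23 nL in DMSO) after 5 h at 37 C; continuous culture at 37 C.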
# [10] = A CellTox Green Cytotoxicity Assay to monitor cytotoxicity in HEK293 cells - 24 hour (AID 1224875); also: nearly all actives have a fitted effect of over 45% in size; also: potency is read from the fitted curve at half-maximal effect; as to activity change: % is scaled to controls: 0 for no effect and ±100 for the full control effect
# In short: as §3
# [11] = A CellTox Green Cytotoxicity Assay to monitor cytotoxicity in HepG2 cells - 40 hour (AID 1224879); also: nearly all actives have a fitted effect of over 40% in size; also: potency is read from the fitted curve at half-maximal effect
# In short: (§5)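 HepG2, 600 cells/well premixed w/ CellTox Green; 5 h settle, 37 C/5% CO2; pintool cpd add (DMSO); 37 C, 40 h; fluorescence read at 0, 8, 16, 24, 32, 40 h.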
# [12] = qHTS RealTime-Glo MT Cell Viability Assay in HEK293 cells - 0 hour (AID 1224880); also: top concentration of the series differs between compounds; % is scaled to controls: 0 for no effect and ±100 for the full control effect; nearly all actives have a fitted effect of over 45% in size
# In short: as §4
# [13] = qHTS RealTime-Glo MT Cell Viability Assay in HepG2 cells - 40 hour (AID 1224870); also: nearly all actives have a fitted effect of over 50% in size; also: potency is read from the fitted curve at half-maximal effect
# In short: (§6)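 HepG2 cells (600/well) mixed with RealTime-Glo MT reagent, settled 5 h at 37 C/5% CO2 before compound addition. Nonlytic NanoLuc luminescence from viable-cell prosubstrate reduction read repeatedly during 40 h treatment at 37 C.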
# [14] = A CellTox Green Cytotoxicity Assay to monitor cytotoxicity in HepG2 cells - 16 hour (AID 1224876); also: nearly all actives have a fitted effect of over 45% in size; also: potency is read from the fitted curve at half-maximal effect
# In short: as §5
# [15] = qHTS RealTime-Glo MT Cell Viability Assay in HepG2 cells - 32 hour (AID 1224877); also: nearly all actives have a fitted effect of over 55% in size; also: potency is read from the fitted curve at half-maximal effect
# In short: as §1
# [16] = A CellTox Green Cytotoxicity Assay to monitor cytotoxicity in HepG2 cells - 24 hour (AID 1224878); also: nearly all actives have a fitted effect of over 45% in size; also: potency is read from the fitted curve at half-maximal effect; as to Cytotoxicity: % is scaled to controls: 0 for no effect and ±100 for the full control effect
# In short: as §5
# [17] = qHTS assay to identify small molecule agonists of the estrogen related receptor (ERR) signaling pathway from Tox21 library (AID 1224849; calls by dose curve; also: % is scaled to controls: 0 for no effect and ±100 for the full control effect; nearly all actives have a fitted effect of over 15% in size); settings: ERR reporter cell line, ONE-Glo luciferase, 18 h; at 92.4 µM (top of the series) unless noted
# In short: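 Luminescence readout (ONE-Glo, 30 min RT) after 18 h compound exposure at 37 C of NTP-supplied ERR reporter cells; cells were plated 6 h before compound addition by pin tool.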
# [18] = qHTS RealTime-Glo MT Cell Viability Assay in HepG2 cells - 8 hour (AID 1224873); also: nearly all actives have a fitted effect of over 55% in size; also: potency is read from the fitted curve at half-maximal effect
# In short: as §6
SMILES,Potency [1],Potency [2],Potency [3],Potency [4],Potency [5],Potency [6],Potency [7],Potency [8],Potency [9],Potency [10],Potency [11],Potency [12],Potency [13],Potency [14],Potency [15],Potency [16],"activity change, positive = activation [17]",Potency [18],max response [9] [%]
CC/C(=C(\c1ccc(O)cc1)c1ccc(OCCN(C)C)cc1)c1ccccc1,55.1 µM (active),90 µM (active),48.7 µM (active),61.8 µM (active),19.5 µM (active),inactive,43.8 µM (active),24.6 µM (active),17.4 µM (active),49.1 µM (active),55.1 µM (active),inactive,,,,,,,
CCCCCCCCCCCC(=O)NCCCN(C)C,49 µM (active),101 µM (active),,43.6 µM (active),38.9 µM (active),inactive,49 µM (active),49 µM (active),34.7 µM (active),54.9 µM (active),30.9 µM (active),,38.9 µM (active),43.6 µM (active),38.9 µM (active),34.7 µM (active),,,
COc1ccc(-c2ccc3cc(C(=O)O)ccc3c2)cc1C12CC3CC(CC(C3)C1)C2,13.4 µM (active),inactive,,,5.35 µM (active),,inactive,,4.77 µM (active),inactive,19 µM (active),inactive,,,,23.9 µM (active),,,
Cc1cc(O)c(C(C)(C)C)cc1Sc1cc(C(C)(C)C)c(O)cc1C,9.75 µM (active),17.9 µM (active),13.7 µM (active),43.6 µM (active),21.8 µM (active),inactive,54.8 µM (active),24.5 µM (active),21.8 µM (active),48.9 µM (active),48.9 µM (active),inactive,48.9 µM (active),,48.9 µM (active),54.8 µM (active),-80.3%,43.6 µM (active),
Clc1ccc(C(Cn2ccnc2)OCc2ccc(Sc3ccccc3)cc2)c(Cl)c1 (stereo not drawn),inactive,inactive,,inactive,inactive,inactive,inactive,inactive,,inactive,inactive,inactive,inactive,inactive,inactive,inactive,,inactive,-2.43
CC1=C(/C=C/C(C)=C/C=C/C(C)=C/C=O)C(C)(C)CCC1,30.7 µM (active),39.9 µM (active),,54.6 µM (active),19.4 µM (active),inactive,38.7 µM (active),19.4 µM (active),19.4 µM (active),38.7 µM (active),48.7 µM (active),inactive,,,,54.6 µM (active),,,
CCCCCCCCCOC(=O)c1ccc(O)cc1,54.2 µM (active),99.3 µM (active),,,38.3 µM (active),inactive,38.3 µM (active),43 µM (active),38.3 µM (active),38.3 µM (active),48.3 µM (active),inactive,inactive,,,,-33.4%,,
Cc1cc(O)c2ccccc2c1O,13.4 µM (active),5.52 µM (active),13.3 µM (active),13.4 µM (active),8.49 µM (active),inactive,9.52 µM (active),7.56 µM (active),8.49 µM (active),9.52 µM (active),13.4 µM (active),,13.4 µM (active),13.4 µM (active),13.4 µM (active),,-47.1% [at 42.5 µM],10.7 µM (active),
[Cl][Au]([Cl])[Cl],3.89 µM (active),inactive,3.06 µM (active),9.77 µM (active),,inactive,21.9 µM (active),4.9 µM (active),3.09 µM (active),21.9 µM (active),7.76 µM (active),inactive,8.71 µM (active),21.9 µM (active),9.77 µM (active),13.8 µM (active),,49 µM (active),
[Cl][Bi]([Cl])([c]1ccccc1)([c]1ccccc1)[c]1ccccc1,19.4 µM (active),35.5 µM (active),,6.88 µM (active),,inactive,24.4 µM (active),4.87 µM (active),1.94 µM (active),27.4 µM (active),4.87 µM (active),,7.71 µM (active),10.9 µM (active),6.88 µM (active),7.71 µM (active),,10.9 µM (active),
O=C(O)c1cc(O)c2c(c1)C(=O)c1cccc(O)c1C2=O,inactive,inactive,,inactive,inactive,inactive,inactive,inactive,,inactive,inactive,inactive,inactive,inactive,inactive,inactive,,inactive,-10.8
O=[N+]([O-])c1cc([N+](=O)[O-])c2ccc(S(=O)(=O)O)cc2c1O,inactive,inactive,,inactive,inactive,inactive,inactive,inactive,,inactive,inactive,inactive,inactive,inactive,inactive,,,inactive,-17.1
N=C1C=CC(=C(c2ccc(N)cc2)c2ccc(N)cc2)C=C1,inactive,28.4 µM (active),2.17 µM (active),24.5 µM (active),,inactive,inactive,3.09 µM (active),1.95 µM (active),inactive,inactive,inactive,38.9 µM (active),inactive,,inactive,,,
